Assay results: PubChem BioAssay (NCI)
This is part of a sample that, as a whole, favours compounds with a hit. Of some 79,000 tested, about 15% had one in any assay. No stated cut-off is given here; in the data, active means growth inhibition above about 70%; inactive means the rest.

How the values were obtained:
[1] = NCI Yeast Anticancer Drug Screen. Data for the rad50 strain (AID 155);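 further: 0% = growth of vehicle-only cultures of the same strain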; settings: S. cerevisiae rad50 strain growth inhibition; at 50.0 µM; active compounds read high
Procedure, shortened: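 Relative growth inhibition (compound vs vehicle) was measured in yeast with a defined repair-gene alteration.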

[2] = NCI Yeast Anticancer Drug Screen. Data for the mec2-1 strain (AID 157); settings: S. cerevisiae mec2-1 strain, at 50.0 µM, active compounds read high
Procedure, shortened: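 Each compound was tested on mec2-1 yeast, a strain altered in DNA damage repair or cell cycle control. Growth inhibition is reported relative to vehicle.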

[3] = NCI Yeast Anticancer Drug Screen. Data for the sgs1 mgt1 strain (AID 161);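 further: 0% = growth of cultures given vehicle only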; settings: S. cerevisiae sgs1 mgt1 strain, at 50.0 µM, active compounds read high
Procedure, shortened: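 Test agents were incubated with a DNA-repair-mutant yeast strain. Growth was then read and compared against vehicle-treated controls.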

[4] = NCI Yeast Anticancer Drug Screen. Data for the cln2 rad14 strain (AID 165);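 further: 0% = growth equal to vehicle treated cultures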; settings: S. cerevisiae cln2 rad14 strain, at 50.0 µM, active compounds read high
Procedure, shortened: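 Test compounds were added to cln2 rad14 yeast cultures; inhibition of growth was then determined by comparison with vehicle treatment.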

[5] = NCI Yeast Anticancer Drug Screen. Data for the bub3 strain (AID 167); settings: S. cerevisiae bub3 mutant strain, at 50.0 µM, active compounds read high
Procedure, shortened: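 Screening used yeast with an engineered genetic alteration affecting cell cycle control. Compound-exposed cultures were compared with vehicle cultures, and reduced growth was taken as inhibition.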

[6] = NCI Yeast Anticancer Drug Screen. Data for the mlh1 rad18 strain (AID 175); settings: S. cerevisiae mlh1 rad18 strain growth inhibition; at 50.0 µM; active compounds read high
Procedure, shortened: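 Inhibition values reflect reduced growth of mutant yeast versus vehicle-treated controls following compound exposure; the mutations affect DNA damage repair.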

Measured: growth inhibition

O=C1C2(CCCC13OC3c1ccccc1)OC2c1ccccc1 (stereo unspecified)
inactive: [1] -20.9% | [2] -11.1% | [3] -5.15% | [4] -14.4% | [5] 23.3% | [6] -3.6%

Cc1ccc(/C=C2\N=C(N3CCCC(CO)C3)NC2=O)cc1 (stereo unspecified)
inactive: [1] 18.6% | [2] -1.55% | [3] -18.3% | [4] -1.15% | [5] 1.3% | [6] -44%

N=C1C=C/[N+](=C\C=CCO)C([O-])=N1
inactive: [1] -18.2% | [2] -20.6% | [3] -35.3% | [4] -2.55% | [5] -43.4% | [6] -3.2%

CCNc1ncnc2sc(SCc3ccccc3)nc12
inactive: [1] -39.3% | [2] -20.8% | [3] -12.7% | [4] -0.6% | [5] -31.1% | [6] -37.1%

CCCCOP(=O)(OCCCC)C(c1ccccc1)(c1ccccc1)c1ccccc1
inactive: [1] 48.9% | [2] 42.5% | [3] 49.8% | [4] 42.5% | [5] 5.9% | [6] 59.6%

CC(C(=O)O)C1Nc2ccccc2NC1=O (stereo unspecified)
inactive: [1] 13.4% | [2] 28.6% | [3] 7.05% | [4] -12.4% | [5] -18.7% | [6] 0.3%

CC(=N/N(C)c1ccccc1)/C(C)=N/N(C)c1ccccc1
inactive: [1] 19.1% | [2] 6.7% | [3] 3.7% | [4] 3.65% | [5] 4.35% | [6] 15.8%

COc1ccc(C2(C(OC)OC)NC(=O)NC2=O)cc1 (stereo unspecified)
inactive: [1] -26.8% | [2] -4.1% | [3] -8.8% | [4] 35.4% | [5] -0.7% | [6] -8.85%

Nc1ccccc1C(=O)CC1OC(=O)c2ccccc21 (stereo unspecified)
inactive: [1] 19.6% | [2] 12.1% | [3] 7.35% | [4] 4% | [5] 7.8% | [6] -13.7%

CCOC(=O)c1c(C)[nH]c(=S)c(C#N)c1-c1ccco1
inactive: [1] 17.7% | [2] 6.15% | [3] 10.8% | [4] 4.4% | [5] -3.35% | [6] 28%

COC1CC(NC(C)=O)C(OC(C)=O)C(C)O1 (stereo unspecified)
inactive: [1] -1.5% | [2] -9.6% | [3] -5.65% | [4] -29.2% | [5] -7.55% | [6] -1.4%

C(=N\c1nc2ccccc2s1)/c1cccs1
inactive: [1] -15.7% | [2] -34% | [3] -14.8% | [4] -5.95% | [5] 3.45% | [6] -19.4%

Oc1ccc2c(c1)OCC(O)(c1ccccc1O)C2 (stereo unspecified)
inactive: [1] 23.8% | [2] -1.95% | [3] 6.3% | [4] 7.95% | [5] 23.2% | [6] 15.3%

CN(C)c1ccc(-c2c3ccc(Cl)cc3nc3ccc(Br)cc23)cc1
inactive: [1] -1.3% | [2] -1.9% | [3] -18.1% | [4] -4.3% | [5] -1% | [6] -8.9%

CSc1nc(N)n2nc(C)cc2n1
inactive: [1] -9.3% | [2] -13.7% | [3] 10.2% | [4] 6.9% | [5] 33.3% | [6] -3.8%

CNc1nc2c(C)ccc3[nH]c(NC)nc3c-2n1
inactive: [1] -22.2% | [2] -25.1% | [3] -6.65% | [4] 1.95% | [5] -41.4% | [6] -15.9%

O=C(O)/C=C\C(Cl)(Cl)Cl
inactive: [1] -6.35% | [2] -6.6% | [3] -6.7% | [4] 4.15% | [5] -41% | [6] -13.4%

Cn1c2ccccc2c2[nH]c3ccccc3c(=O)c21
inactive: [1] 54.5% | [2] 16.4% | [3] -15.1% | [4] -8.95% | [5] -11.4% | [6] 28.6%

CCCCCC(=O)OC(C)COc1ccccc1 (stereo unspecified)
inactive: [1] 20.6% | [2] 22.7% | [3] 20.8% | [4] -10.8% | [5] 30.9% | [6] 28.6%

Cc1ccc(C(=Nc2ccccc2)N=S(c2ccccc2)c2ccccc2)cc1
inactive: [1] -2.2% | [2] 5.6% | [3] -19% | [4] -16.1% | [5] 2.55% | [6] -30.6%

Nc1cccc(/C=C/c2ccc([N+](=O)[O-])cc2)c1
inactive: [1] -2.3% | [2] 24.6% | [3] 54.7% | [4] -12.4% | [5] 30% | [6] 39.5%

CC12CC3(Nc4ccccc4C3(C)O)OC1(C)c1ccccc1N2 (stereo unspecified)
inactive: [1] 1.1% | [2] 9.35% | [3] 10.3% | [4] 1.25% | [5] -6.1% | [6] 17.5%

O=CC(NC(=O)C(O)C(O)C(O)C(O)CO)C(O)C(O)C(O)CO (stereo unspecified)
inactive: [1] -13.2% | [2] 6.8% | [3] -1.45% | [4] -40% | [5] -0.95% | [6] 1.15%

C=CCn1c(=O)cc[nH]c1=S
inactive: [1] -11.6% | [2] -13.2% | [3] -24.7% | [4] 3.4% | [5] -1.05% | [6] -21.2%

CC(=O)OC1CCCCCCC1
inactive: [1] -13.2% | [2] 14.6% | [3] 15.5% | [4] -3.2% | [5] 19.5% | [6] 6.05%

O=C(Cc1nc2ccc(C(=O)c3ccccc3)cc2[nH]c1=O)C(=O)Nc1nc2ccccc2[nH]1
inactive: [1] -23.1% | [2] 19.3% | [3] -4.05% | [4] -17.9% | [5] -4.25% | [6] 9.5%

O=C1OC(c2ccccc2)=N/C1=C\c1cccc(F)c1
inactive: [1] -18.4% | [2] -18.2% | [3] -23.1% | [4] -6.95% | [5] -16.1% | [6] 6.25%

C=CCC(OCCC)c1ccc2c(c1)OCO2 (stereo unspecified)
inactive: [1] -7.1% | [2] 0.6% | [3] -0.65% | [4] 5.05% | [5] 3.4% | [6] -12.6%

Nc1ccc(C2=Nc3ccccc3SC(c3ccccc3O)C2)cc1 (stereo unspecified)
inactive: [1] 24.8% | [2] 13.5% | [3] 11.5% | [4] 19% | [5] 50.8% | [6] 6%

CC1(C)C[C@@H]2C1CCC1(C)CC2(O)CC[C@H]1O (stereo partly specified)
inactive: [1] -23.6% | [2] -35% | [3] -24.8% | [4] 14.4% | [5] 2.3% | [6] -17.9%

O=C(NNC(=O)c1ccc(Cl)c(Cl)c1)c1ccc(Cl)c(Cl)c1
inactive: [1] -37.9% | [2] -56.5% | [3] -25.1% | [4] 6.15% | [5] -16.4% | [6] -33.1%

C#CC1(O)CCCCCCCCC2(CCCCCCCC1)OCCO2
inactive: [1] -10.7% | [2] -10.8% | [3] -18.2% | [4] 13.7% | [5] -5.85% | [6] 1.25%

Cn1c(=O)c2c(nc(C(=N)SCC(=O)O)n2C)n(C)c1=O
inactive: [1] 3.1% | [2] 16.4% | [3] 15.8% | [4] 55% | [5] -44.8% | [6] 3.8%

CSCCCCCSC
inactive: [1] 0.6% | [2] -27.1% | [3] -25.3% | [4] 0.45% | [5] -3.75% | [6] 0.55%

N#CC(C(=O)CCc1nc2ccccc2[nH]1)c1nc2ccccc2s1 (stereo unspecified)
inactive: [1] 6.75% | [2] -3.5% | [3] -9.55% | [4] -17.8% | [5] 4.35% | [6] -0.6%

CCN(CC)P1(=O)C=C(C)C2C1C1C=C(C)C2P1(=O)N(CC)CC (stereo unspecified)
inactive: [1] 3.5% | [2] -2.45% | [3] -5.25% | [4] -5.25% | [5] -34.8% | [6] -13.2%

CCOC(=Nc1cccc2ccccc12)Nc1cccc2ccccc12
inactive: [1] -5.9% | [2] -6.95% | [3] -8.6% | [4] -25.2% | [5] -15.8% | [6] -6.65%

CC(=O)NCC(O)C(O)C(O)C(O)COC(=O)c1ccccc1 (stereo unspecified)
inactive: [1] 6.6% | [2] -1.25% | [3] 19.2% | [4] -6.45% | [5] -2.15% | [6] -5%

CC1=Nc2nc3ccccc3n2C(C)(C)C1
inactive: [1] 14.6% | [2] 18.8% | [3] 11.6% | [4] -3.95% | [5] -0.2% | [6] -34.1%

CC(=O)NC(C)c1ccc(N=NN2CCCC2)cc1 (stereo unspecified)
inactive: [1] 19.6% | [2] -6% | [3] 20% | [4] 19.9% | [5] 25.3% | [6] -30.5%

CCN(CC)c1nc2ccccc2o1
inactive: [1] -16.9% | [2] 16% | [3] 3.7% | [4] -36.8% | [5] -19.9% | [6] -9.2%
